From PubChem BioAssay
Records with an inconclusive call do not appear. Calls of active or inactive are those of the source.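 How the source made its calls, unless noted: active means inhibition over a set limit, the all-compound mean plus 3 SD, in both replicate runs; inconclusive means over that limit in just one replicate run; inactive means at or under that limit in both runs.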

Key:
[1] = Her2 expression decrease, cell viability multiplex – SKBR3 breast tumor cells, AlphaScreen, ATP viability, primary screen (AID 461;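 active means Her2 level under about 52% in both replicate screens, with viability over 70% of control, limit read from the data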;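 on Her2 level: lower value means less Her2 protein in the cells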;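 on viability: percent of carrier control wells set as 100% viability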); details: SKBR3 Her2 protein level, 18-24 h, measured here: SKBR3 viability, ATP luminescence, at 10 µM
[2] = target: Receptor tyrosine-protein kinase erbB-2 (Homo sapiens) (UniProt P04626); assay: as above; details: 18-24 h, at 10 µM, stronger effect = lower value
Chain of Receptor tyrosine-protein kinase erbB-2 (Homo sapiens) (P04626 whole entry, looked up): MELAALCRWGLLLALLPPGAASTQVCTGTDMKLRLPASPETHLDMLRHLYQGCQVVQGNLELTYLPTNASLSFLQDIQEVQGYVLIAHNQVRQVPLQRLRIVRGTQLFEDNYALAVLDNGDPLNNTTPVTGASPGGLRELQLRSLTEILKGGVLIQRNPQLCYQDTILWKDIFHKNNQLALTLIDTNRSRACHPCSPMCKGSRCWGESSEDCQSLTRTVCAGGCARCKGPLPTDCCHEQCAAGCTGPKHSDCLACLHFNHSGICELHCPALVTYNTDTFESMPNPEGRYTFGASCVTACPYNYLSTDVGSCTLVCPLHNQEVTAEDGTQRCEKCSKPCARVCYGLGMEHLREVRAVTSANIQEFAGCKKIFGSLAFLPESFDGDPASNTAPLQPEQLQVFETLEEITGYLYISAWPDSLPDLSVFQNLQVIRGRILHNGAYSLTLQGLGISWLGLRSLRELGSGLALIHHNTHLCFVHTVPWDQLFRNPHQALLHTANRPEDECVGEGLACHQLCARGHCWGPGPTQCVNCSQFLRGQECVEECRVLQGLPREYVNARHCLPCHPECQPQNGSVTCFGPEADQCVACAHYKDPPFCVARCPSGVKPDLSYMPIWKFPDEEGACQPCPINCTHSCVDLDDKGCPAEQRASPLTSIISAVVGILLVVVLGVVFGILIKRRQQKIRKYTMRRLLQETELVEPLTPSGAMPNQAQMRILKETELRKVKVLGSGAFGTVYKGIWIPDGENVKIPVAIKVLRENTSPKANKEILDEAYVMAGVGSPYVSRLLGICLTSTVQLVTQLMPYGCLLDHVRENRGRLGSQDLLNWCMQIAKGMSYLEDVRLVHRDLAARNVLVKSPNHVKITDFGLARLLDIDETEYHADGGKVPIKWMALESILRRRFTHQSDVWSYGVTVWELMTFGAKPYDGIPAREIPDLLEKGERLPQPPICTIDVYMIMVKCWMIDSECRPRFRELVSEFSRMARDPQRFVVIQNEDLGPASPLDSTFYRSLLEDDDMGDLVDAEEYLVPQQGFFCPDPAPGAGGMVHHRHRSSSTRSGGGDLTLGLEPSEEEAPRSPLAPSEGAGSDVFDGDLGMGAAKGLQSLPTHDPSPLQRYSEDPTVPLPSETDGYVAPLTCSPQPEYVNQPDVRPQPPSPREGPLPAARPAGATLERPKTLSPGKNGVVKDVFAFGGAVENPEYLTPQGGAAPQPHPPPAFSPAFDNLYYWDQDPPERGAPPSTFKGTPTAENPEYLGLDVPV

[3] = reduced viability of SK-BR-3 breast cancer cells – cell-based, 24 h, human, pilot screen (AID 572;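 active means viability at or below 10% of carrier control in both of two separate runs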;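 further: compound exposure lasted between 18 and 24 h rather than exactly 24 h; 100% = carrier-treated control wells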); details: SK-BR-3 viability, CellTiter-Glo luminescence, at 10 µM, stronger effect = lower value
[4] = HUVEC growth inhibition – cell-based, human, primary screen (AID 575;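 active means viability at or below 30% in both replicate assays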;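 further: 100% = median of untreated cell wells with 0.1% DMSO on each plate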); details: HUVEC proliferation, CellTiter-Glo luminescence, 72 h; at 10 µM; stronger effect = lower value
[5] = H69AR cell proliferation blockers – human, duplicate replicates, primary screen (AID 580;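 active means viability at or under a set limit in both replicates, limit being median viability minus 3 SD, cut at about 48% in these data, passing the limit was not always enough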;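 further: 100% = mean luminescence of untreated wells and 0% = no signal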); details: H69AR lung tumor cells viability, ATP luminescence, 72 h; at 10 µM; stronger effect = lower value
[6] = MRP1 drug-resistance reversers in H69AR cells – cell-based, doxorubicin co-treatment, pilot screen (AID 601;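 active means viability loss from added drug above about 55%, and viability with drug at most 40%, in both replicates, limit read from the data, passing the limit was not always enough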); details: CellTiter-Glo, 72 h, at 10 µM; for differential viability (reversal): stronger effect = higher value
[7] = yeast transport mutant growth inhibition pilot in 384-well plates, post-Golgi transport modulator project (AID 636; in the data active means inhibition above about 31%); details: absorbance 615 nm, about 18 h, stronger effect = higher value
[8] = growth suppression of yeast trafficking mutant, preliminary HTS, modulators of trafficking downstream of Golgi apparatus project, 1536-format plate, OD 615 nm (AID 637; in the data active means inhibition above about 30%); details: yeast transport mutant growth, absorbance 615 nm, 18 h; stronger effect = higher value
[9] = S. cerevisiae growth inhibition in permissive medium (OD615), pilot counter-assay for S. cerevisiae lifespan shortening project, permissive growth control (AID 705;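 active means growth inhibition above 25% in both replicates, a cutoff set 3 SD above the mean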); details: OD615, 24 h, at 10 µM, stronger effect = higher value
[10] = S. cerevisiae growth inhibition in restrictive medium, OD615, pilot screen, restrictive growth control, yeast lifespan reduction project (AID 706;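 active means growth inhibition above a set limit, 3 SD over mean compound inhibition, in both replicates, cut at about 43% in these data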;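 further: modified DeaD lifespan yeast strain shifted to restrictive glucose medium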); details: OD615, 48 h, at 10 µM, stronger effect = higher value
[11] = doxorubicin toxicity protection in MRP-1 cells – H69AR cells, CellTiter-Glo, duplicate, MRP-1 activator project, pilot screen (AID 807;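 active means viability increase at or above a cutoff of the median across tested compounds plus 3 SD, cut at about 8.5% in these data, passing the limit was not always enough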;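 further: compound pretreatment 18-22 h then 72 h combined with doxorubicin; 0% = doxorubicin alone and 100% = vehicle without doxorubicin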); details: H69AR viability with doxorubicin, CellTiter-Glo luminescence; at 10 µM; stronger effect = higher value
[12] = viability of HCT116 without oncogenic beta-catenin – human colon tumor cells, pilot screen (AID 823;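 active means cell viability at or below a set limit in both duplicate runs, the limit being the all-compound median minus 4 SD, cut at about 23% in these data, passing the limit was not always enough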;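 further: 0% = wells killed by 20 µM Hyamine and 100% = untreated DMSO cell wells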); details: HCT116 beta-catenin knockout viability, CellTiter-Glo, 60 h; at 10 µM; stronger effect = lower value
[13] = viability of PTEN-null HCT116 cells – cell-based, HCT116 clonal line, CellTiter-Glo, pilot screen (AID 824;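 active means viability at or below 27.92% in each of two runs, the all-compound median minus 4 SD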;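 further: 0% = 20 µM Hyamine control and 100% = vehicle cell control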); details: HCT116 PTEN-deleted viability, 60 h, at 10 µM, stronger effect = lower value
[14] = RAM pathway blockade in budding yeast – dse1pr::URA3 reporter, 5-FOA selection, pilot screen (AID 869);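 further: 0% = DMSO wells with no growth and 100% = 10 µM 1-NA-PP1 with full growth; RAM network block rescues cells from 5-FOA so hits raise OD615 growth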; details: S. cerevisiae dse1pr::URA3 5-FOA growth, OD615, 2 d; at 10 µM; stronger effect = higher value; strain carries analog-sensitive mutant Cbk1 kinase
[15] = RAM signaling pathway blockade in yeast – S. cerevisiae, Pdr1DBD-CYC8 efflux-inhibited sensitized strain, primary screen (AID 1298;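 active means RAM network inhibition above 8.4% in each of two replicates, 3 SD over the compound average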;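 further: 0% = DMSO untreated cells without growth and 100% = 10 µM 1-NA-PP1 full growth; higher means more yeast growth rescued from 5-FOA killing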); details: S. cerevisiae cbk1-as DSE1-URA3 strain, 5-FOA growth OD615, 2 d; at 50 µM; stronger effect = higher value
[16] = H69AR cells + 2 uM doxorubicin, measured here: viability with 2 uM doxorubicin, stronger effect = lower value
[17] = H69AR cells, compound alone cytotoxicity

c1ccc(-n2ncc3c(NC4CCCCCC4)ncnc32)cc1
74%: viability [6, 16]
inactive: Her2 level [2] 77% | viability [3] 83.5% | viability [4] 75.2% | differential viability (reversal) ([6]; H69AR cells + 2 uM doxorubicin) -28.2% | inhibition [7] -4.93% | inhibition [8] 1.67% | growth inhibition [9] -7.69% | growth inhibition [10] -4.42% | viability increase [11] -2.91% | viability [12] 88.4% | viability [13] 65.7% | inhibition [14] 1.17% | RAM network inhibition [15] 6.78%
45.8%: viability [6, 17]
83.5%: viability [1]
active: viability [5] 45.8%

COc1ccc(C2CC(c3ccc(C)cc3)Nc3ncnn32)cc1 (stereo not given)
86.1%: viability [6, 16]
inactive: Her2 level [2] 96.5% | viability [3] 106% | viability [4] 105% | viability [5] 101% | differential viability (reversal) ([6]; H69AR cells + 2 uM doxorubicin) 14.9% | inhibition [7] -0.27% | inhibition [8] 3.28% | growth inhibition [9] 2% | growth inhibition [10] 20% | viability increase [11] -0.88% | viability [12] 104% | viability [13] 88.7% | inhibition [14] 1.41% | RAM network inhibition [15] 0.05%
106%: viability [1]
101%: viability [6, 17]

CS(=O)(=O)Nc1ccccc1C(=O)O
96.3%: viability [6, 16]
inactive: Her2 level [2] 80.5% | viability [3] 102% | viability [4] 91.5% | viability [5] 98.8% | differential viability (reversal) ([6]; H69AR cells + 2 uM doxorubicin) 2.55% | inhibition [7] -2.34% | inhibition [8] -5.17% | growth inhibition [9] -7.19% | growth inhibition [10] -1.03% | viability increase [11] -1.2% | viability [12] 94.9% | viability [13] 97.6% | inhibition [14] 0.72% | RAM network inhibition [15] 2.56%
102%: viability [1]
98.8%: viability [6, 17]

O=C(Nc1ccc2c(c1)OCO2)c1ccc(CN2CCOCC2)cc1
97.5%: viability [1]
88.3%: viability [6, 16]
97.3%: viability [6, 17]
inactive: Her2 level [2] 88% | viability [3] 97.5% | viability [4] 98.7% | viability [5] 97.3% | differential viability (reversal) ([6]; H69AR cells + 2 uM doxorubicin) 9.03% | inhibition [7] -7.07% | inhibition [8] 7.1% | growth inhibition [9] -6.27% | growth inhibition [10] -16.3% | viability increase [11] 0.57% | viability [12] 71.3% | viability [13] 81.5% | inhibition [14] -0.165% | RAM network inhibition [15] 9.65%

COCCOC(=O)C1=C(C)N=c2s/c(=C\c3cccs3)c(=O)n2C1c1cccs1 (stereo not given)
71.9%: viability [6, 17]
91.5%: viability [1]
75.9%: viability [6, 16]
inactive: Her2 level [2] 77% | viability [3] 91.5% | viability [4] 82.4% | viability [5] 71.9% | differential viability (reversal) ([6]; H69AR cells + 2 uM doxorubicin) -4.05% | inhibition [7] -6.89% | inhibition [8] -8.17% | growth inhibition [9] -9.14% | growth inhibition [10] 1.78% | viability increase [11] -0.91% | viability [12] 86.3% | viability [13] 82.7% | inhibition [14] 2.83% | RAM network inhibition [15] 6.91%

CCn1cc(SCC(=O)NCC2CCCO2)c2ccccc21 (stereo not given)
88%: viability [1]
inactive: Her2 level [2] 93.5% | viability [3] 88% | viability [4] 102% | viability [5] 85.5% | differential viability (reversal) ([6]; H69AR cells + 2 uM doxorubicin) -9.37% | inhibition [7] -4.67% | inhibition [8] -0.5% | growth inhibition [9] 4.53% | growth inhibition [10] -6.71% | viability increase [11] -1.64% | viability [12] 94.8% | viability [13] 99.9% | inhibition [14] 1.44% | RAM network inhibition [15] 4.96%
94.9%: viability [6, 16]
85.5%: viability [6, 17]

O=C(OCCN=C1NS(=O)(=O)c2ccccc21)C1CC(=O)N(c2ccc(Cl)cc2)C1 (stereo not given)
93.2%: viability [6, 17]
114%: viability [1]
inactive: Her2 level [2] 99.5% | viability [3] 114% | viability [4] 106% | viability [5] 93.2% | differential viability (reversal) ([6]; H69AR cells + 2 uM doxorubicin) 5.78% | inhibition [7] -3.25% | inhibition [8] -1.67% | growth inhibition [9] 6.61% | growth inhibition [10] -8.43% | viability increase [11] -0.51% | viability [12] 107% | viability [13] 101% | inhibition [14] 0.695% | RAM network inhibition [15] -0.53%
87.4%: viability [6, 16]

COc1ccc(-c2cnc(SCC(=O)Nc3ccc4c(c3)OCO4)n2Cc2ccco2)cc1
102%: viability [1]
inactive: Her2 level [2] 70.5% | viability [3] 102% | viability [4] 76.9% | viability [5] 83.4% | differential viability (reversal) ([6]; H69AR cells + 2 uM doxorubicin) -9.64% | inhibition [7] 0.39% | inhibition [8] -6.03% | growth inhibition [9] 1.77% | growth inhibition [10] 10.1% | viability increase [11] -3.05% | viability [12] 67.4% | viability [13] 67.4% | inhibition [14] 1.66% | RAM network inhibition [15] 0.61%
93.1%: viability [6, 16]
83.4%: viability [6, 17]

CCOC(=O)c1sc2nc(NC(=O)C3CCCCC3)sc2c1C
76.9%: viability [6, 17]
inactive: Her2 level [2] 92.5% | viability [3] 95.5% | viability [4] 58.7% | viability [5] 76.9% | differential viability (reversal) ([6]; H69AR cells + 2 uM doxorubicin) 1.21% | inhibition [7] -0.4% | inhibition [8] -7.21% | growth inhibition [9] -4.09% | growth inhibition [10] -7.62% | viability increase [11] -0.22% | viability [12] 89.1% | viability [13] 95.2% | inhibition [14] 3.21% | RAM network inhibition [15] 4.73%
75.7%: viability [6, 16]
95.5%: viability [1]

O=C(Nc1cccc2ccccc12)c1ccc(Br)o1
inactive: Her2 level [2] 88.5% | viability [3] 120% | viability [4] 87.1% | viability [5] 84% | differential viability (reversal) ([6]; H69AR cells + 2 uM doxorubicin) -1.12% | inhibition [7] -3.25% | inhibition [8] -0.17% | growth inhibition [9] -10% | growth inhibition [10] 1.96% | viability increase [11] -1.67% | viability [12] 94.3% | viability [13] 90.8% | inhibition [14] 0.995% | RAM network inhibition [15] 3.58%
85.1%: viability [6, 16]
84%: viability [6, 17]
120%: viability [1]
